Where “and” joins values, the source holds several entries; their conditions need not be identical. Identical values can stand only once. Records with an inconclusive call do not appear. The source holds several records for some structures; these can differ, active in one and inactive in another. Calls of active or inactive are those of the source. Unless noted, the call rests on the fitted dose curve; in most records, active means well fitted curve in the direction sought with a large enough effect in the repeat runs; inconclusive means weak or mixed curves; inactive means no such curve, though single readings can be large; an effect the other way counts as inactive or inconclusive.
Key:
[1] = qHTS assay for small molecules that induce genotoxicity in human embryonic kidney cells expressing luciferase-tagged ATAD5 (AID 651632); further: nearly all actives have a fitted effect of over 15% in size
In short: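 Quantitative HTS in HEK293T expressing luciferase-tagged ATAD5, whose levels rise upon DNA damage. Exposure ran 16 hr at 37C and 5% CO2, with luminescence read 30 min after Amplite addition at room temperature.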

[2] = qHTS assay for small molecule agonists of the p53 signaling pathway - cell viability (AID 651633; calls by dose curve;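 further: p53RE-bla HCT reporter cells with a stable beta-lactamase p53 reporter; series mostly up to about 83 µM; nearly all actives have a fitted effect of over 30% in size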)
In short: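 p53RE-bla cells were treated with compound for 16 hours at 37 C. Cytotoxicity was then measured as CellTiter-Glo luminescence after 30 min at room temperature.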

[3] = qHTS assay for small molecules that induce genotoxicity in human embryonic kidney cells expressing luciferase-tagged ATAD5 - cell viability (AID 651634; calls by dose curve; further: nearly all actives have a fitted effect of over 25% in size)
In short: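 After 15.5 hr incubation with compound at 37C, 5% CO2, HEK293T ATAD5-luciferase cells received CellTiter-Fluor reagent; fluorescence intensity was quantified following 30 min at 37C.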

[4] = qHTS assay for small molecule disruptors of the mitochondrial membrane potential - cell viability (AID 720634; calls by dose curve;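 further: human HepG2 liver cancer cells; series mostly up to about 83 µM; nearly all actives have a fitted effect of over 20% in size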)
In short: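 ATP-based luminescent viability readout (CellTiter-Glo, 30 min, room temperature) in HepG2 cells multiplexed with the m-MPI membrane potential dye; compound exposure lasted 1 hr at 37 C.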

[5] = qHTS assay for small molecule disruptors of the mitochondrial membrane potential (AID 720635); further: potency means the concentration at half of the fitted maximal effect
In short: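 HepG2 cells exposed to compound 1 hr at 37C, then Mito-MPS dye 30 min. Ratio read of aggregate (540/590 nm) versus monomer (490/535 nm) fluorescence.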

[6] = qHTS assay to test for compound auto fluorescence at 590 nm (red) in HepG2 cells (AID 720674)
In short: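 Seeding: 2,000 HepG2 cells/well, MEM/10% FBS, overnight 37 C. Dosing: compound vs DMSO. Incubation: 1 hr, 37 C, 5% CO2. Read: fluorescence 540 ex/590 em, Rose Bengal sodium as red reference.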

[7] = qHTS assay to test for compound auto fluorescence at 535 nm (green) in HepG2 cells (AID 720675)
[8] = qHTS assay to test for compound auto fluorescence at 460 nm (blue) in HEK293 cells (AID 720678)
In short: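 Auto fluorescence in the blue band was quantified as triamterene equivalency. HEK293 cells were seeded at 2,000/well, dosed after a 4-5 hr attachment, and kept overnight at 37C before the 405/460 nm reading.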

[9] = qHTS assay to test for compound auto fluorescence at 590 nm (red) in HEK293 cells (AID 720679)
In short: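 Autofluorescence equivalency to Rose Bengal sodium, 540/590nm, in HEK293 cells exposed overnight to 23 nL compound per well.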

[10] = qHTS assay to test for compound auto fluorescence at 535 nm (green) in HEK293 cells (AID 720680)
[11] = qHTS assay to test for compound auto fluorescence at 460 nm (blue) in HEK293 cell free culture (AID 720681)
In short: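 Compounds were added to cell-free DMEM with 10% FBS and fluorescence read directly. The blue channel used 405 nm excitation and 460 nm emission, with triamterene as the reference fluorophore.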

[12] = qHTS assay to test for compound auto fluorescence at 535 nm (green) in HEK293 cell free culture (AID 720682)
In short: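 Green-channel intensity (Ex/Em 485/535 nm) was recorded from compound-treated wells containing only DMEM with 10% FBS. Fluorescein provided the equivalency standard.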

[13] = qHTS assay to test for compound auto fluorescence at 590 nm (red) in HEK293 cell free culture (AID 720683)
In short: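 Cell-free wells of DMEM with 10% FBS received compound, and intrinsic fluorescence was read at excitation/emission 540/590 nm. Values expressed as equivalence to Rose Bengal sodium.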

[14] = qHTS assay to test for compound auto fluorescence at 590 nm (red) in HepG2 cell free culture (AID 720684)
In short: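 Auto fluorescence equivalency versus Rose Bengal sodium, red channel Ex/Em 540/590 nm; compounds in cell-free MEM/10% FBS; DMSO vehicle control.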

[15] = qHTS assay to test for compound auto fluorescence at 460 nm (blue) in HepG2 cell free culture (AID 720685)
In short: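 Cell-free plates of MEM plus 10% FBS received 23 nL compound or DMSO vehicle; blue-channel (405/460 nm) intensity scored against triamterene as reference fluorophore.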

[16] = qHTS assay to test for compound auto fluorescence at 535 nm (green) in HepG2 cell free culture (AID 720686)
[17] = qHTS assay to test for compound auto fluorescence at 460 nm (blue) in HepG2 cells (AID 720687)
In short: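 HepG2 cells in MEM with 10% FBS, attached overnight at 37 C, were exposed to compound or DMSO for 1 hr at 37 C, 5% CO2. Blue fluorescence was read at 405/460 nm, with triamterene as reference fluorophore.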

[18] = target: Glucocorticoid receptor (Homo sapiens) (UniProt P04150); assay: qHTS assay to identify small molecule agonists of the glucocorticoid receptor (GR) signaling pathway (AID 720691; active means well fitted activation curve with a large enough effect in the signal ratio in the repeat runs, not every such curve was filed as active; the % refers to the signal ratio)
Sequence of Glucocorticoid receptor (Homo sapiens) (P04150 whole entry, looked up): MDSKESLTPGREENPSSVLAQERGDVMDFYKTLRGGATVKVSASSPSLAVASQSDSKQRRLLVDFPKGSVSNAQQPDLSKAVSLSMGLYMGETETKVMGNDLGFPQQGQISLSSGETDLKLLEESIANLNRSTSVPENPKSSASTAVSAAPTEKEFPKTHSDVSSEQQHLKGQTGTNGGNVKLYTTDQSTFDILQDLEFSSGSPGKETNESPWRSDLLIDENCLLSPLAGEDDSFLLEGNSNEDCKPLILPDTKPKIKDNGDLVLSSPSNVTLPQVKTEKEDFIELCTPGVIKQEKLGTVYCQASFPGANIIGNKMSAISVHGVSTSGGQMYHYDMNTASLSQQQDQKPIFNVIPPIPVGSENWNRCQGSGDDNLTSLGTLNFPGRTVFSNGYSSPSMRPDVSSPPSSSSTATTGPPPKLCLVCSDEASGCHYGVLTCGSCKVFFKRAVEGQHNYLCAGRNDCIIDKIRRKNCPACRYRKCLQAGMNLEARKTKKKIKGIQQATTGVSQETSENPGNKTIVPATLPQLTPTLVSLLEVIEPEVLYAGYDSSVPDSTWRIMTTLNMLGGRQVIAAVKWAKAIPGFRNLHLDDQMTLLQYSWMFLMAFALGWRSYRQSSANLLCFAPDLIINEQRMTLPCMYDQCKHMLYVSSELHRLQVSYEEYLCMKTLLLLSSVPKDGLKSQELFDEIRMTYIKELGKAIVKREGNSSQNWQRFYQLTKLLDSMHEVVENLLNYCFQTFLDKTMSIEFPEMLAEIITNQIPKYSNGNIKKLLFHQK
In short: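 Cells: GR-bla HeLa, endogenous GR with stably integrated GRE-beta-lactamase reporter. Treatment 18 h, 37 C, compounds delivered in DMSO. Detection via LiveBLAzer B/G FRET substrate, 2 h RT, fluorescence intensity.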

[19] = target: Glucocorticoid receptor (Homo sapiens) (UniProt P04150); assay: qHTS assay to identify small molecule antagonists of the glucocorticoid receptor (GR) signaling pathway (AID 720692; active means well fitted inhibition curve with a large enough effect in the signal ratio in the repeat runs, not every such curve was filed as active; the % refers to the signal ratio; further: potency means the concentration at half of the fitted maximal effect)
In short: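 Quantitative HTS in antagonist format: HeLa cells expressing endogenous GR and a stably integrated GRE-bla reporter, stimulated with 5 nM dexamethasone (final) alongside test compounds for 18 h.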

[20] = qHTS assay for small molecule agonists of the p53 signaling pathway (AID 651631; calls by dose curve; further: nearly all actives have a fitted effect of over 15% in size)
In short: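 We treat p53RE-bla HCT-116 cells with compounds for 16 h at 37 °C, add LiveBLAzer B/G FRET substrate for 2 h at room temperature, and measure fluorescence intensity.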

Measured: Potency

CN(N=O)c1ccccc1
not listed: [20]
inactive: all other assays above

Cc1ccc(N)cc1Cl
not listed: [18] | [19] | [20]
inactive: all other assays above

CCCCN(CCCC)SN(C)C(=O)Oc1cccc2c1OC(C)(C)C2
active: [5] 62.1 µM
not listed: [2] | [20]
inactive: all other assays above

O=c1ccc(=O)[nH][nH]1
not listed: [1] | [18] | [19]
inactive: all other assays above

CCCN(CCC)c1c([N+](=O)[O-])cc(C(F)(F)F)cc1[N+](=O)[O-]
not listed: [5] | [18] | [19] | [20]
inactive: all other assays above

OCCN(CCO)CCO
not listed: [1] | [2] | [4] | [5] | [18] | [19] | [20]
inactive: all other assays above

CN(C)[C@@H]1C(=O)C(C(N)=O)=C(O)[C@@]2(O)C(=O)C3=C(O)c4c(O)cccc4[C@@](C)(O)[C@H]3C[C@@H]12
not listed: [1] | [5]
inactive: all other assays above

O=S(=O)(c1ccc(Cl)cc1)c1cc(Cl)c(Cl)cc1Cl
active: [5] 12.2 µM and 13.7 µM
not listed: [19] | [20]
inactive: all other assays above

Cc1ccc([N+](=O)[O-])cc1C
47.7 µM (active) and inactive: [5]
not listed: [18] | [19] | [20]
inactive: all other assays above

[O-][Cl+2]([O-])O
not listed: [1] | [3] | [18] | [19]
inactive: all other assays above

Clc1cccc(Cl)c1Cl
not listed: [1] | [20]
inactive: all other assays above

C#CCN(C)[C@H](C)Cc1ccccc1
not listed: [20]
inactive: all other assays above

COc1ccc2c3c1O[C@H]1[C@@H](O)C=C[C@H]4[C@@H](C2)N(C)CC[C@@]341
not listed: [5] | [18] | [19] | [20]
inactive: all other assays above

CCNc1nc(NC(C)C)nc(SC)n1
not listed: [5] | [18] | [19] | [20]
inactive: all other assays above

O=Cc1cccc(Oc2ccccc2)c1
not listed: [2] | [5] | [20]
inactive: all other assays above

COC(=O)c1ccccc1N
not listed: [1]
inactive: all other assays above

C1CN2CCN1CC2
not listed: [4] | [5] | [18] | [19] | [20]
inactive: all other assays above

CC(C)OC(=O)Nc1cccc(Cl)c1
active: [5] 47.9 µM and 24.3 µM
not listed: [4] | [18] | [19]
inactive: all other assays above

C[C@]12CC[C@H]3[C@@H](CC[C@@]45O[C@@H]4C(O)=C(C#N)C[C@]35C)[C@@H]1CC[C@@H]2O
not listed: [5] | [18] | [19] | [20]
inactive: all other assays above

CC(Oc1ccc(Cl)cc1Cl)C(=O)O (stereo not given)
not listed: [4] | [5]
inactive: all other assays above

Nc1ccc(Br)cc1
not listed: [19] | [20]
inactive: all other assays above

CON(C)C(=O)Nc1ccc(Cl)c(Cl)c1
active: [5] 61.4 µM and 43.3 µM
not listed: [4]
inactive: all other assays above

Cc1[nH]c(=O)n(C(C)(C)C)c(=O)c1Cl
not listed: [18] | [19] | [20]
inactive: all other assays above

C=CC(N)=O
not listed: [1] | [3]
inactive: all other assays above

CN1C(=O)CN=C(c2ccccc2)c2cc(Cl)ccc21
active: [19] 13.4 µM and 28 µM
not listed: [1]
inactive: all other assays above

CC(C)=C[C@@H]1[C@@H](C(=O)OCc2coc(Cc3ccccc3)c2)C1(C)C
active: [5] 23.7 µM
not listed: [20]
inactive: all other assays above
